The campaign covered roughly 370,000 compounds. About 2,100 (0.57%) were called active.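 How the source made its calls: active means inhibition above mean plus 3 SD of compounds lying within the high and low control bounds (cut at about 19% in these data); inactive means the rest.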 The entries come from a sample that favours actives as a whole.
molecular target: Group 3 secretory phospholipase A2 (Homo sapiens) (UniProt Q9NZ20); test: human group III sPLA2 inhibitors, primary screen, biochemical, QFRET, BODIPY PC-A2 liposome substrate (AID 743126); conditions: QFRET BODIPY PC-A2 liposome hydrolysis, fluorescence; at 12.2 µM; hits give high values;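 further: 0% = median of test compound wells and 100% = no enzyme DMSO wells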
Sequence (Q9NZ20 whole entry, looked up): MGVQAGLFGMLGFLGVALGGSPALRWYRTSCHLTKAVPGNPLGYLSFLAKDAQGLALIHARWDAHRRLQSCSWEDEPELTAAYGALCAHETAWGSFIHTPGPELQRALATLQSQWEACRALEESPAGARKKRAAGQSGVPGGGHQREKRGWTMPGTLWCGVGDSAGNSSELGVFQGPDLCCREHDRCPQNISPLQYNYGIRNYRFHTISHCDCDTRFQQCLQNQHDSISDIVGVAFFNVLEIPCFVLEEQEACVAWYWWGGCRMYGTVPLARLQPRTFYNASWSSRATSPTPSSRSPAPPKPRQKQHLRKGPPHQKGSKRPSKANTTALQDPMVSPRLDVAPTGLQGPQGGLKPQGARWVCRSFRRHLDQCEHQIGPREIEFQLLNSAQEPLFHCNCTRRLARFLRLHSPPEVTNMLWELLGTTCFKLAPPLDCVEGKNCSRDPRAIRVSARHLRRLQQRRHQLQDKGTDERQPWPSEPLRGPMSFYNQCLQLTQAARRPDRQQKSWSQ

Row | SMILES | inhibition
1 | O=C(Nc1ccccc1)N1CCN(Cc2nc3ccccc3c(=O)[nH]2)CC1 | 7.43% (inactive)
2 | COC(=O)[C@]12C[C@H](CC(=O)N3CCOCC3)C(=O)N(Cc3ccc(Cl)cc3Cl)C1=C[C@H](COCc1ccccc1)O[C@@H]2C | -3.17% (inactive)
3 | COc1ccc(C(=O)NCCSc2ccccc2C)cc1 | -6.45% (inactive)
4 | Cc1ccc(C2CC(c3cccc(Br)c3)n3nc(N)nc3N2)cc1 (stereo not given) | 9.36% (inactive)
5 | C=CS(=O)(=O)N(Cc1nnn(Cc2ccccc2)c1Br)[C@H](C(=O)OC)C(C)C | 4.97% (inactive)
6 | COc1ccc(C2CC(c3ccc(Cl)cc3Cl)Nc3nc(N)nn32)cc1OC (stereo not given) | 0.41% (inactive)
7 | CN(C)[C@H]1CCN(c2cccc3c2S(=O)(=O)N2CC[C@H](C2)O3)C1 | -0.04% (inactive)
8 | Cn1cc(Cl)c(C(=O)NNC(=S)Nc2cccc(Cl)c2)n1 | 42.2% (active)
9 | CC1CC(C)(C)NC(=S)N1CCC(=O)N1CCN(Cc2ccccc2)CC1 (stereo not given) | 8.05% (inactive)
10 | CCC(NC(=O)C1C2C=CC3(CN(Cc4ccccc4)C(=O)C13)O2)c1ccccc1 (stereo not given) | -3.46% (inactive)
11 | NC(Cc1ccccc1)c1csc(Nc2cc(Oc3ccccc3)ncn2)n1 (stereo not given) | 30.9% (active)
12 | COC(=O)c1cc(S(=O)(=O)N2CCN(c3ccccc3C)CC2)cn1C | 1.56% (inactive)
13 | COC1=C[C@H](C(=O)NCCNC(C)=O)[C@H](C)[C@@H](c2ccccc2)CC1=O | -0.85% (inactive)
14 | CCCCn1c(N)c(N(CCOC)C(=O)COc2c(C)cccc2C)c(=O)[nH]c1=O | 21.9% (active)
15 | C=C(C)C1CC23C(=O)C4(C(=O)c5ccccc5)C[C@@]5(C)CCC(CC2C1(C)C)(C4=O)C35OC (stereo not given in full) | 4.03% (inactive)
16 | CC[C@]1(O)C[C@@H]2CN(CCc3c([nH]c4ccccc34)[C@@](C(=O)OC)(c3cc4c(cc3OC)N(C)[C@H]3[C@@](O)(C(=O)OC)[C@H](OC(C)=O)[C@]5(CC)C=CCN6CC[C@]43[C@@H]65)C2)C1 | 24.8% (active)
17 | CCC(c1nnc(SCC(=O)NNC(=O)c2ccccc2)n1Cc1ccccc1)N(C)C (stereo not given) | -0.56% (inactive)
18 | COc1cccc2c(C)c(C(=O)O)[nH]c12 | -1.9% (inactive)
19 | CCOC(=O)C(CC)Sc1ncnc2c1nnn2-c1ccc(F)cc1 (stereo not given) | -1.68% (inactive)
20 | COC(=O)[C@]12C[C@H](CC(=O)NCc3ccccc3)C(=O)N(CCC3=CCCCC3)C1=C[C@H](C(C)C)O[C@@H]2C1CC1 | -0.06% (inactive)
21 | Fc1ccccc1Cc1ccc(Cl)nn1 | 9.12% (inactive)
22 | Cc1sc2nc(SCC(=O)c3ccc(O)c(O)c3)n(Cc3ccco3)c(=O)c2c1C | 23.9% (active)
23 | Brc1ccccc1C1Nc2cccc3cccc(c23)N1 | 27.1% (active)

Row | SMILES | inhibition
24 | O=c1cnnc(Nc2ccccc2)[nH]1 | 6.17% (inactive)
25 | Nc1ccc(Nc2ccccc2)cc1 | 19.5% (active)
26 | O=C(NCCCc1ccccc1)[C@H](Cc1ccccc1)NC1(C(=O)NCCc2c[nH]c3ccccc23)CCC1 | -86.7% (inactive)
27 | COCCCNC(=O)CNC(=S)N(Cc1cc(OC)c(OC)c(OC)c1)C1CCCC1 | 26.1% (active)
28 | O=C(NNC(=O)C1C2CCC(C2)C1C(=O)O)c1ccc(Cl)cc1 (stereo not given) | 4.75% (inactive)
29 | Cc1ccc(-c2nnc(SCC(=O)Nc3ccc(Oc4ccccc4)cc3)n2Cc2ccco2)cc1 | -6.88% (inactive)
30 | C=CCN1[C@@H](Cc2ccccc2)COc2cccc(N3CCSCC3)c2S1(=O)=O | -0.87% (inactive)
31 | O=C(NC1CCCCN(Cc2cccc(C(F)(F)F)c2)C1=O)c1ccccc1I (stereo not given) | -1.99% (inactive)
32 | CN(C(=O)CSc1nnc(Nc2ccccc2)s1)C1CCS(=O)(=O)C1 (stereo not given) | -0.8% (inactive)
33 | CCC(=O)Nc1ccc2c(c1)C(=O)N(C)[C@@H]1CC[C@@H](CC(=O)NCCc3ccccc3)O[C@H]1CO2 | 4.64% (inactive)
34 | CCC(c1ccc(NC(=O)OC(C)(C)C)cc1)c1cc(OC)cc(OC)c1 (stereo not given) | -18.5% (inactive)
35 | COc1cc(C(=O)NCC(=O)NCCSc2ccc(Br)cc2)cc(OC)c1OC | -0.46% (inactive)
36 | CSc1ccccc1NC(=O)CN(C)CC(=O)Nc1ccc(Cl)cc1[N+](=O)[O-] | -3.92% (inactive)
37 | COc1cccc(CNCc2ccc3c(c2)OCO3)c1 | 3.34% (inactive)
38 | CCn1c2ccccc2c2cc(NC(=O)CSc3nnc(-c4ccccc4)n3-c3ccc(C)cc3)ccc21 | -1.34% (inactive)
39 | CC(NS(=O)(=O)c1ccc(OCC(=O)N2CCCC2)cc1)c1ccccc1 (stereo not given) | 5.02% (inactive)
40 | COC[C@@H]1CCCN1c1ccc2c(c1)O[C@H](C)CCN(C1CC1)S2(=O)=O | -5.4% (inactive)
41 | COc1cccc(N(C)C(=O)[C@@H](C)[C@@H](O)c2ccc3ccccc3c2)c1 | -10.3% (inactive)
42 | CN(C)S(=O)(=O)c1cccc(NC(=O)COC(=O)/C=C/c2cccs2)c1 | -11.5% (inactive)
43 | O=C(NNC(=S)NC1CC2CCC1C2)c1ccc(Cl)cc1 (stereo not given) | 19.4% (active)
44 | C/C(=N\NC(=S)Nc1ccc(C)cc1)c1cc2ccccc2o1 | 23.9% (active)
45 | O=C(c1cn(-c2ccccc2)nc1-c1cccnc1)N1CCN(S(=O)(=O)c2ccccc2F)CC1 | -9.4% (inactive)
